# Measured values taken from paper PMC11062922 (Nature Chemical Biology, 2023).
# Where two headings read alike, the source gives them in different places.
# Experiments:
# [1] = system: CHEK1; settings: read-out: apparent Kd, n = 1
# [2] = system: ERN1; settings: read-out: apparent Kd, n = 1
# [3] = compound concentrations:100 nM and 1000 nM (sheet 'Lestaurtinib' of Supplementary Table 1),run:Lestaurtinib_02601_R1,Plate:MR018
# [4] = compound concentrations:100 nM and 1000 nM (sheet 'Lestaurtinib' of Supplementary Table 1),run:Lestaurtinib_02601_R3,Plate:MR018
# [5] = compound concentrations:100 nM and 1000 nM (sheet 'Lestaurtinib' of Supplementary Table 1),run:Lestaurtinib_02606_R1,Plate:MR019
# [6] = compound concentrations:100 nM and 1000 nM (sheet 'Lestaurtinib' of Supplementary Table 1),run:Lestaurtinib_02606_R2,Plate:MR019
# [7] = compound concentrations:100 nM and 1000 nM (sheet 'Lestaurtinib' of Supplementary Table 1),run:Lestaurtinib_02606_R3,Plate:MR019
# [8] = compound concentrations:100 nM and 1000 nM (sheet 'Lestaurtinib' of Supplementary Table 1),run:Lestaurtinib_02624_R2,Plate:MR020
# [9] = compound concentrations:100 nM and 1000 nM (sheet 'Lestaurtinib' of Supplementary Table 1),run:Lestaurtinib_02624_R3,Plate:MR020
# [10] = compound concentrations:100 nM and 1000 nM (sheet 'Lestaurtinib' of Supplementary Table 1),run:Lestaurtinib_02724_R3,Plate:MR021
# [11] = compound concentrations:100 nM and 1000 nM (sheet 'Lestaurtinib' of Supplementary Table 1),run:Lestaurtinib_02741_R1,Plate:MR023
# [12] = compound concentrations:100 nM and 1000 nM (sheet 'Lestaurtinib' of Supplementary Table 1),run:Lestaurtinib_02748_R3,Plate:MR024
substance,measurement,setting,value
Lestaurtinib,potency estimated from few doses,[1]; [3],98 nM
same,potency estimated from few doses,[1]; [4],78.8 nM
same,potency estimated from few doses,[1]; [5],88.5 nM
same,potency estimated from few doses,[1]; [6],74.1 nM
same,potency estimated from few doses,[1]; [7],97 nM
same,potency estimated from few doses,[1]; [8],93 nM
same,potency estimated from few doses,[1]; [9],79 nM
same,potency estimated from few doses,[1]; [10],92 nM
same,potency estimated from few doses,[1]; [11],88 nM
same,potency estimated from few doses,"[1]; compound concentrations:100 nM and 1000 nM (sheet 'Lestaurtinib' of Supplementary Table 1),run:Lestaurtinib_02748_R1,Plate:MR024",69.5 nM
same,potency estimated from few doses,[1]; [12],80.1 nM
same,potency estimated from few doses,"[1]; compound concentrations:100 nM and 1000 nM (sheet 'Lestaurtinib' of Supplementary Table 1),run:Lestaurtinib_02752_R1,Plate:MR025",75.5 nM
same,potency estimated from few doses,"[1]; compound concentrations:100 nM and 1000 nM (sheet 'Lestaurtinib' of Supplementary Table 1),run:Lestaurtinib_02765_R2,Plate:MR026",98.7 nM
same,potency estimated from few doses,"[1]; compound concentrations:100 nM and 1000 nM (sheet 'Lestaurtinib' of Supplementary Table 1),run:Lestaurtinib_02765_R3,Plate:MR026",75.5 nM
same,potency estimated from few doses,"[1]; compound concentrations:100 nM and 1000 nM (sheet 'Lestaurtinib' of Supplementary Table 1),run:Lestaurtinib_02766_R1,Plate:MR027",92 nM
same,potency estimated from few doses,"[1]; compound concentrations:100 nM and 1000 nM (sheet 'Lestaurtinib' of Supplementary Table 1),run:Lestaurtinib_02766_R2,Plate:MR027",71.2 nM
same,potency estimated from few doses,"[1]; compound concentrations:100 nM and 1000 nM (sheet 'Lestaurtinib' of Supplementary Table 1),run:Lestaurtinib_02766_R3,Plate:MR027",82.7 nM
same,potency estimated from few doses,"[1]; compound concentrations:100 nM and 1000 nM (sheet 'Lestaurtinib' of Supplementary Table 1),run:Lestaurtinib_02768_R1,Plate:MR028",82.7 nM
same,potency estimated from few doses,"[1]; compound concentrations:100 nM and 1000 nM (sheet 'Lestaurtinib' of Supplementary Table 1),run:Lestaurtinib_02768_R3,Plate:MR028",86.1 nM
same,potency estimated from few doses,"[1]; compound concentrations:100 nM and 1000 nM (sheet 'Lestaurtinib' of Supplementary Table 1),run:Lestaurtinib_02795_R1,Plate:MR022",89.5 nM
same,potency estimated from few doses,"[1]; compound concentrations:100 nM and 1000 nM (sheet 'Lestaurtinib' of Supplementary Table 1),run:Lestaurtinib_02795_R2,Plate:MR022",80.2 nM
same,potency estimated from few doses,"[1]; compound concentrations:100 nM and 1000 nM (sheet 'Lestaurtinib' of Supplementary Table 1),run:Lestaurtinib_02795_R3,Plate:MR022",211 nM
same,potency estimated from few doses,"[1]; compound concentrations:100 nM and 1000 nM (sheet 'Lestaurtinib' of Supplementary Table 1),run:Lestaurtinib_02802_R1,Plate:MR029",84.3 nM
same,potency estimated from few doses,"[1]; compound concentrations:100 nM and 1000 nM (sheet 'Lestaurtinib' of Supplementary Table 1),run:Lestaurtinib_02802_R2,Plate:MR029",91.6 nM
same,potency estimated from few doses,"[1]; compound concentrations:100 nM and 1000 nM (sheet 'Lestaurtinib' of Supplementary Table 1),run:Lestaurtinib_02802_R3,Plate:MR029",91.6 nM
same,potency estimated from few doses,"[1]; compound concentrations:100 nM and 1000 nM (sheet 'Lestaurtinib' of Supplementary Table 1),run:Lestaurtinib_02896_R1,Plate:MR030",73.7 nM
same,potency estimated from few doses,"[1]; compound concentrations:100 nM and 1000 nM (sheet 'Lestaurtinib' of Supplementary Table 1),run:Lestaurtinib_02896_R2,Plate:MR030",70 nM
same,potency estimated from few doses,"[1]; compound concentrations:100 nM and 1000 nM (sheet 'Lestaurtinib' of Supplementary Table 1),run:Lestaurtinib_02896_R3,Plate:MR030",66.7 nM
same,potency estimated from few doses,"[1]; compound concentrations:100 nM and 1000 nM (sheet 'Lestaurtinib' of Supplementary Table 1),run:Lestaurtinib_03172_R2,Plate:MR031",83.5 nM
same,potency estimated from few doses,"[1]; compound concentrations:100 nM and 1000 nM (sheet 'Lestaurtinib' of Supplementary Table 1),run:Lestaurtinib_03172_R3,Plate:MR031",94.3 nM
same,potency estimated from few doses,"[1]; compound concentrations:100 nM and 1000 nM (sheet 'Lestaurtinib' of Supplementary Table 1),run:Lestaurtinib_03260_R3,Plate:MR033",67.9 nM
same,potency estimated from few doses,"[2]; compound concentrations:100 nM and 1000 nM (sheet 'Lestaurtinib' of Supplementary Table 1),run:Lestaurtinib_02339_R1,Plate:MR001",97.9 nM
same,potency estimated from few doses,"[2]; compound concentrations:100 nM and 1000 nM (sheet 'Lestaurtinib' of Supplementary Table 1),run:Lestaurtinib_02339_R2,Plate:MR001",65.8 nM
same,potency estimated from few doses,"[2]; compound concentrations:100 nM and 1000 nM (sheet 'Lestaurtinib' of Supplementary Table 1),run:Lestaurtinib_02339_R3,Plate:MR001",47 nM
same,potency estimated from few doses,"[2]; compound concentrations:100 nM and 1000 nM (sheet 'Lestaurtinib' of Supplementary Table 1),run:Lestaurtinib_02364_R1,Plate:MR002",75.2 nM
same,potency estimated from few doses,"[2]; compound concentrations:100 nM and 1000 nM (sheet 'Lestaurtinib' of Supplementary Table 1),run:Lestaurtinib_02364_R2,Plate:MR002",58.2 nM
same,potency estimated from few doses,"[2]; compound concentrations:100 nM and 1000 nM (sheet 'Lestaurtinib' of Supplementary Table 1),run:Lestaurtinib_02367_R1,Plate:MR003",83.4 nM
same,potency estimated from few doses,"[2]; compound concentrations:100 nM and 1000 nM (sheet 'Lestaurtinib' of Supplementary Table 1),run:Lestaurtinib_02367_R3,Plate:MR003",76.1 nM
same,potency estimated from few doses,"[2]; compound concentrations:100 nM and 1000 nM (sheet 'Lestaurtinib' of Supplementary Table 1),run:Lestaurtinib_02381_R1,Plate:MR004",44.2 nM
same,potency estimated from few doses,"[2]; compound concentrations:100 nM and 1000 nM (sheet 'Lestaurtinib' of Supplementary Table 1),run:Lestaurtinib_02381_R2,Plate:MR004",58 nM
same,potency estimated from few doses,"[2]; compound concentrations:100 nM and 1000 nM (sheet 'Lestaurtinib' of Supplementary Table 1),run:Lestaurtinib_02407_R1,Plate:MR005",74.7 nM
same,potency estimated from few doses,"[2]; compound concentrations:100 nM and 1000 nM (sheet 'Lestaurtinib' of Supplementary Table 1),run:Lestaurtinib_02407_R3,Plate:MR005",65.8 nM
same,potency estimated from few doses,"[2]; compound concentrations:100 nM and 1000 nM (sheet 'Lestaurtinib' of Supplementary Table 1),run:Lestaurtinib_02422_R1,Plate:MR006",64.3 nM
same,potency estimated from few doses,"[2]; compound concentrations:100 nM and 1000 nM (sheet 'Lestaurtinib' of Supplementary Table 1),run:Lestaurtinib_02422_R2,Plate:MR006",68.1 nM
same,potency estimated from few doses,"[2]; compound concentrations:100 nM and 1000 nM (sheet 'Lestaurtinib' of Supplementary Table 1),run:Lestaurtinib_02422_R3,Plate:MR006",67.9 nM
same,potency estimated from few doses,"[2]; compound concentrations:100 nM and 1000 nM (sheet 'Lestaurtinib' of Supplementary Table 1),run:Lestaurtinib_02438_R1,Plate:MR008",49.4 nM
same,potency estimated from few doses,"[2]; compound concentrations:100 nM and 1000 nM (sheet 'Lestaurtinib' of Supplementary Table 1),run:Lestaurtinib_02438_R2,Plate:MR008",63.9 nM
same,potency estimated from few doses,"[2]; compound concentrations:100 nM and 1000 nM (sheet 'Lestaurtinib' of Supplementary Table 1),run:Lestaurtinib_02438_R3,Plate:MR008",64.3 nM
same,potency estimated from few doses,"[2]; compound concentrations:100 nM and 1000 nM (sheet 'Lestaurtinib' of Supplementary Table 1),run:Lestaurtinib_02443_R1,Plate:MR009",67.3 nM
same,potency estimated from few doses,"[2]; compound concentrations:100 nM and 1000 nM (sheet 'Lestaurtinib' of Supplementary Table 1),run:Lestaurtinib_02443_R2,Plate:MR009",58.1 nM
same,potency estimated from few doses,"[2]; compound concentrations:100 nM and 1000 nM (sheet 'Lestaurtinib' of Supplementary Table 1),run:Lestaurtinib_02443_R3,Plate:MR009",63.3 nM
same,potency estimated from few doses,"[2]; compound concentrations:100 nM and 1000 nM (sheet 'Lestaurtinib' of Supplementary Table 1),run:Lestaurtinib_02473_R1,Plate:MR010",52.6 nM
same,potency estimated from few doses,"[2]; compound concentrations:100 nM and 1000 nM (sheet 'Lestaurtinib' of Supplementary Table 1),run:Lestaurtinib_02473_R2,Plate:MR010",60.5 nM
same,potency estimated from few doses,"[2]; compound concentrations:100 nM and 1000 nM (sheet 'Lestaurtinib' of Supplementary Table 1),run:Lestaurtinib_02473_R3,Plate:MR010",69.9 nM
same,potency estimated from few doses,"[2]; compound concentrations:100 nM and 1000 nM (sheet 'Lestaurtinib' of Supplementary Table 1),run:Lestaurtinib_02482_R3,Plate:MR011",54.1 nM
same,potency estimated from few doses,"[2]; compound concentrations:100 nM and 1000 nM (sheet 'Lestaurtinib' of Supplementary Table 1),run:Lestaurtinib_02487_R1,Plate:MR012",58.2 nM
same,potency estimated from few doses,"[2]; compound concentrations:100 nM and 1000 nM (sheet 'Lestaurtinib' of Supplementary Table 1),run:Lestaurtinib_02496_R1,Plate:MR013",79.9 nM
same,potency estimated from few doses,"[2]; compound concentrations:100 nM and 1000 nM (sheet 'Lestaurtinib' of Supplementary Table 1),run:Lestaurtinib_02496_R2,Plate:MR013",82.7 nM
same,potency estimated from few doses,"[2]; compound concentrations:100 nM and 1000 nM (sheet 'Lestaurtinib' of Supplementary Table 1),run:Lestaurtinib_02496_R3,Plate:MR013",62.6 nM
same,potency estimated from few doses,"[2]; compound concentrations:100 nM and 1000 nM (sheet 'Lestaurtinib' of Supplementary Table 1),run:Lestaurtinib_02566_R2,Plate:MR014",99.9 nM
same,potency estimated from few doses,"[2]; compound concentrations:100 nM and 1000 nM (sheet 'Lestaurtinib' of Supplementary Table 1),run:Lestaurtinib_02572_R2,Plate:MR015",67.3 nM
same,potency estimated from few doses,"[2]; compound concentrations:100 nM and 1000 nM (sheet 'Lestaurtinib' of Supplementary Table 1),run:Lestaurtinib_02577_R1,Plate:MR016",81.4 nM
same,potency estimated from few doses,"[2]; compound concentrations:100 nM and 1000 nM (sheet 'Lestaurtinib' of Supplementary Table 1),run:Lestaurtinib_02577_R2,Plate:MR016",61.5 nM
same,potency estimated from few doses,"[2]; compound concentrations:100 nM and 1000 nM (sheet 'Lestaurtinib' of Supplementary Table 1),run:Lestaurtinib_02577_R3,Plate:MR016",56.2 nM
same,potency estimated from few doses,"[2]; compound concentrations:100 nM and 1000 nM (sheet 'Lestaurtinib' of Supplementary Table 1),run:Lestaurtinib_02584_R1,Plate:MR017",49.6 nM
same,potency estimated from few doses,"[2]; compound concentrations:100 nM and 1000 nM (sheet 'Lestaurtinib' of Supplementary Table 1),run:Lestaurtinib_02584_R2,Plate:MR017",50.5 nM
same,potency estimated from few doses,"[2]; compound concentrations:100 nM and 1000 nM (sheet 'Lestaurtinib' of Supplementary Table 1),run:Lestaurtinib_02584_R3,Plate:MR017",79.4 nM
same,potency estimated from few doses,[2]; [3],73.5 nM
same,potency estimated from few doses,"[2]; compound concentrations:100 nM and 1000 nM (sheet 'Lestaurtinib' of Supplementary Table 1),run:Lestaurtinib_02601_R2,Plate:MR018",93.1 nM
same,potency estimated from few doses,[2]; [4],63.8 nM
same,potency estimated from few doses,[2]; [5],79.4 nM
same,potency estimated from few doses,[2]; [6],83.8 nM
same,potency estimated from few doses,[2]; [7],87.5 nM
same,potency estimated from few doses,"[2]; compound concentrations:100 nM and 1000 nM (sheet 'Lestaurtinib' of Supplementary Table 1),run:Lestaurtinib_02624_R1,Plate:MR020",87.4 nM
same,potency estimated from few doses,[2]; [8],94.5 nM
same,potency estimated from few doses,[2]; [9],93.4 nM
same,potency estimated from few doses,"[2]; compound concentrations:100 nM and 1000 nM (sheet 'Lestaurtinib' of Supplementary Table 1),run:Lestaurtinib_02724_R1,Plate:MR021",90.7 nM
same,potency estimated from few doses,"[2]; compound concentrations:100 nM and 1000 nM (sheet 'Lestaurtinib' of Supplementary Table 1),run:Lestaurtinib_02724_R2,Plate:MR021",92.1 nM
same,potency estimated from few doses,[2]; [10],78.5 nM
same,potency estimated from few doses,[2]; [11],83.9 nM
same,potency estimated from few doses,"[2]; compound concentrations:100 nM and 1000 nM (sheet 'Lestaurtinib' of Supplementary Table 1),run:Lestaurtinib_02741_R2,Plate:MR023",80 nM
same,potency estimated from few doses,"[2]; compound concentrations:100 nM and 1000 nM (sheet 'Lestaurtinib' of Supplementary Table 1),run:Lestaurtinib_02741_R3,Plate:MR023",69.3 nM
same,potency estimated from few doses,[2]; [12],74.4 nM
same,potency estimated from few doses,"[2]; compound concentrations:100 nM and 1000 nM (sheet 'Lestaurtinib' of Supplementary Table 1),run:Lestaurtinib_02752_R2,Plate:MR025",57.7 nM
